Hits are enriched below; roughly 11% of the tested compounds scored in any of these assays.
USP17 block = inhibitors of human USP17 deubiquitinase; Ubiquitin carboxyl-terminal hydrolase 17-like protein 5 (Homo sapiens), A8MUK1; purified USP17, Ub-rhodamine cleavage fluorescence, 3 h; inhibition, % at 50 µM; 47,000 tested, 6.5% active
USP30 block = inhibitors of human USP30 deubiquitinase; Ubiquitin carboxyl-terminal hydrolase 30 (Homo sapiens), Q70CQ3; 47,000 tested, 5.3% active; inhibition, % at 25 µM; purified USP30, Ub-rhodamine cleavage fluorescence
Target sequence (Q70CQ3 whole entry, looked up): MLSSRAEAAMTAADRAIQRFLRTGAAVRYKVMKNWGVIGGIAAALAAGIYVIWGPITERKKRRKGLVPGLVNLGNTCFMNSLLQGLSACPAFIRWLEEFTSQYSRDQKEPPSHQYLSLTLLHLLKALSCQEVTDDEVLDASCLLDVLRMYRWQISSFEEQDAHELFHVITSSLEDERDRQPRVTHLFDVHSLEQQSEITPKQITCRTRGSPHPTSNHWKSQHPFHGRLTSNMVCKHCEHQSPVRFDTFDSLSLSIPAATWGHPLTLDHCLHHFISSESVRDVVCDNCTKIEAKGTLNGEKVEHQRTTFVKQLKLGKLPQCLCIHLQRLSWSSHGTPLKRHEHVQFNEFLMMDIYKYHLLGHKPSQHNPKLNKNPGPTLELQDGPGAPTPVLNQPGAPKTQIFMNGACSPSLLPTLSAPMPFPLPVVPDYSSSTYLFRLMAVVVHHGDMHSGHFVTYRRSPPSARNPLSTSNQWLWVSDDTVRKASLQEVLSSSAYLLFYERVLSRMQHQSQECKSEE
USP28 block = inhibitors of human USP28 deubiquitinase; purified USP28, Ub-rhodamine cleavage fluorescence, 30 min; inhibition, % at 25 µM; 47,000 tested, 3% active
An asterisk follows results filed as active. Rule as the data show it: active = inhibition above about 30%; inactive = the rest.

`CC[C@@]1(O)C[C@H](O[C@@H]2C[C@@H](N(C)C)[C@@H](O[C@@H]3C[C@@H](O)[C@@H](O[C@@H]4CCC(=O)[C@@H](C)O4)[C@@H](C)O3)[C@@H](C)O2)c2c(cc3c(c2O)C(=O)c2c(O)ccc(O)c2C3=O)[C@H]1C(=O)OC` gave USP17 block -217.5, USP30 block inactive and USP28 block -221.5.
NC(=O)CCN1CCC2(CC1)OC(=O)N(Cc1ccccc1)c1ccccc12 was read as USP17 block -3.0, USP30 block -20.1 and USP28 block -0.4.
CN(C)[C@@H]1C(=O)C(C(N)=O)=C(O)[C@@]2(O)C(=O)C3=C(O)c4c(O)cccc4[C@@](C)(O)[C@H]3C[C@@H]12 was read as USP17 block 50.8*, USP30 block -99.0 and USP28 block 27.7.
CC(C)=CCC[C@H](C(=O)O)[C@@H]1CC[C@]2(C)C3=C(CC[C@@]12C)[C@@]1(C)CCC(=O)C(C)(C)C1CC3 (some centres undefined) was read as USP17 block 36.3*, USP30 block 31.7* and USP28 block 16.8.
O=C(CNC(=O)OCc1ccccc1)Nc1ccc(Br)cc1C(=O)c1ccccc1Cl was read as USP17 block 77.1*, USP30 block -6.0 and USP28 block -2.1.
`c1cnc(NC[C@@H]2OC[C@H]3CN(Cc4ccco4)CC[C@H]32)nc1` gave USP17 block -25.3, USP30 block -44.5 and USP28 block -23.6.
Screening C[C@@H]1CC[C@@]2(NC1)OC1CC3C4CC=C5C[C@@H](O)CC[C@]5(C)C4CC[C@]3(C)C1[C@@H]2C (some centres undefined) returned USP17 block 10.0, USP30 block 10.6 and USP28 block 5.3.
For O=C(NC[C@H]1OC[C@@H]2CCN(Cc3nccs3)C[C@@H]21)c1ccno1 the results were USP17 block -4.7, USP30 block -12.4 and USP28 block -14.2.
For N#CCc1c[nH]c2ccccc12 the results were USP17 block -18.4, USP30 block -146.0 and USP28 block -26.9.
Screening COc1ccc(CN2CCC3(CC2)OC(=O)Nc2ccccc23)cc1 returned USP17 block 4.6, USP30 block 9.1 and USP28 block 0.5.
`CN1CC[C@@H]2[C@H](C1)CN2S(=O)(=O)c1ccccc1` gave USP17 block -6.8, USP30 block -11.2 and USP28 block -4.8.
`C[C@@H]1N[C@@H]2CCCCCCCC(=O)O[C@H]3CC[C@@H](CCCCCCCC(=O)O[C@H]1CC2)N[C@H]3C` gave USP17 block 0.4, USP30 block -0.4 and USP28 block 0.1.
`CCSc1nc(NC(C)C)c2cnn(CCN)c2n1` gave USP17 block -9.7, USP30 block -1.8 and USP28 block 27.8.
`O=C(CNC(=O)c1ccccc1Br)Nc1ccc(Br)cc1C(=O)c1ccccc1` gave USP17 block 21.7, USP30 block 43.4* and USP28 block 13.9.
Screening Cc1cc(C)nc(-n2nc(C)c3c2NC(=O)CSC3c2ccc(F)cc2)n1 (centres undefined) returned USP17 block -0.8, USP30 block 4.6 and USP28 block -4.8.
COC(=O)[C@]1(O)O[C@@]2(C(=O)OC)c3c(oc4cc(C)cc(O)c4c3=O)[C@H]3c4c(oc5cc(C)cc(O)c5c4=O)C[C@H]1[C@H]32 was read as USP17 block 53.3*, USP30 block -7.9 and USP28 block 28.8.
Screening Cc1cccc(COc2ccc(C3SCC(=O)Nc4n[nH]c(C)c43)cc2)c1 (centres undefined) returned USP17 block 56.1*, USP30 block 20.7 and USP28 block 12.6.
`COc1cc(O)c2c(O)c3c(c4c2c1C1(C4)C(C)=CCCC1(C)C)C(O)C1(O)CC(=O)C(C(N)=O)=C(O)C1(O)C3=O` (centres undefined) gave USP17 block -200.0, USP30 block inactive and USP28 block -196.1.
For Cc1ccc(S(=O)(=O)N2C[C@H]3CN(C)CC[C@H]32)cc1 the results were USP17 block 4.7, USP30 block 14.5 and USP28 block -0.1.
O=C1CN=C(c2ccccc2)c2ccccc2N1Cc1ccccc1F was read as USP17 block -1.0, USP30 block 9.1 and USP28 block -2.0.
`Cc1cc(OC(C)C(=O)N2CCC3(O)CCCCC3C2)c2c3c(c(=O)oc2c1)CCC3` (centres undefined) gave USP17 block -7.3, USP30 block -15.0 and USP28 block -14.2.
COc1ccc(OC)c(-c2c(C#N)c(C)nc3c2N2CCC3CC2)c1 was read as USP17 block 48.6*, USP30 block 43.2* and USP28 block 94.1*.
Screening c1ccc(CN2CC[C@H]3CO[C@H](CNc4ncccn4)[C@H]3C2)cc1 returned USP17 block -15.3, USP30 block -0.6 and USP28 block -8.3.
`CN1CC(C(=O)NCCc2ccncc2)C2(CCOCC2)C1` (centres undefined) gave USP17 block 4.0, USP30 block 20.9 and USP28 block 9.8.
`O=C1CCOC[C@]2(CNC[C@H]2c2ccc(F)c(F)c2)N1` gave USP17 block 4.3, USP30 block 11.1 and USP28 block 0.0.
`COC(=O)[C@@]1(O)c2c(oc3cccc(O)c3c2=O)OC=C(C)[C@H]1O` gave USP17 block 3.5, USP30 block -8.7 and USP28 block 5.3.
For CN1C(=O)[C@]23CC4=CC=C[C@H](O)[C@H]4N2C(=O)[C@@]1(CO)SS3 the results were USP17 block -18.2, USP30 block 50.5* and USP28 block -16.3.

Assay outcomes as filed in PubChem BioAssay.
